# The list is not random: actives were taken first. Their share in the collection is about 4.7%.
# HepG2 viability = kills HepG2 cells in TGF-b inhibitor counter-screen. HepG2 CAGA-GFP viability, ATP luminescence, 18 h. Potency, µM (titrated, usually from 46.1 µM), for inactives: top-dose activity change, negative = cytotoxicity, usual class: cytotoxic. 0.76% of 410,000 active; further: potency means the concentration at half of the fitted maximal effect
#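 CellTiter-Glo luminescence gave cytotoxicity after 18 hours at 37 degrees C. The cells were HepG2 CAGA-GFP in 1% FBS DMEM, stimulated with 500 pg/mL TGF-beta after compound addition. %Activity was normalised to no-cell wells (complete cell-killing) and DMSO (no toxicity), and curves were fitted and classified.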
# ATXN viability = cell viability loss in ATXN counter-screen | AID 651635 | Potency, µM (top dose mostly 56.7 µM), usual class: cytotoxic | 0.49% of 400,000 active | S2 cells (HEK-293 line with an ATXN2-luciferase reporter) viability, CellTiter-Fluor protease fluorescence, 24 h; further: potency means the concentration at half of the fitted maximal effect; nearly all actives have a fitted effect of over 40% in size
# D3 ag = agonists of human D3 dopamine receptor. D3R DiscoveRx beta-arrestin cells, luminescence, 90 min. max activation, %. 0.58% of 410,000 active; in the data active means max activation above about 30%; further: 0% is about no effect
# Target sequence (P35462 whole entry, looked up): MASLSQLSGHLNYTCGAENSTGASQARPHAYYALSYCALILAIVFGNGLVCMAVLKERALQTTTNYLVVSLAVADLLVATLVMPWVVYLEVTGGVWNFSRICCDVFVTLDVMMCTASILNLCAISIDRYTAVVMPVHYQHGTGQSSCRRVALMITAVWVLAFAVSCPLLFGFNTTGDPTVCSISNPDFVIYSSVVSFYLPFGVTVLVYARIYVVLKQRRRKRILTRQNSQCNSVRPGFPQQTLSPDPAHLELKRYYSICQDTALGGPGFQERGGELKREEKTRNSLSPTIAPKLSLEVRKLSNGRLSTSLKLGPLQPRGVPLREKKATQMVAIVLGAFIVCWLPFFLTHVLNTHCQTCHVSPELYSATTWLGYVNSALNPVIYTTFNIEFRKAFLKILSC
#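 Agonist-mode cell screen: cells plated at 1500/well and incubated overnight at 37 °C, then exposed to library compounds for 90 min at 37 °C. Detection reagent was added for 30–60 min at room temperature, and luminescence was read.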
# D3 antag = blocks the human D3 dopamine receptor. P35462. D3R cells, DiscoveRx beta-arrestin luminescence, antagonist mode; active compounds read low. max response, negative = inhibition, %. 2.5% of 360,000 active; in the data active means max response below about -50%; inconclusive means no clear call, values can overlap the other calls; further: on the % scale 0 is the no-effect control and ±100 the full control effect
#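 Cells expressing the human receptor were seeded at 1500 cells/well, incubated overnight at 37 degrees C in 5% CO2, then exposed to library compounds with dopamine controls for 90 minutes at 37 degrees C before luminescent detection.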
# TGFb inhibitor = inhibitors of TGF-b signaling | HepG2 CAGA-GFP TGF-b/SMAD3 reporter, GFP fluorescence, 18 h; TGF-beta stimulated, 500 pg/mL final | Potency, µM (series often up to 46.1 µM), for the others: at the highest dose activity, negative = inhibition, actives largely listed as inhibitors | 1.2% of 410,000 active; further: potency means the concentration at half of the fitted maximal effect; on the % scale 0 is the no-effect control and ±100 the full control effect; nearly all actives have a fitted effect of over 65% in size
#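 Using HEPG2 CAGA-GFP reporter cells at 1000 cells/well, we pinned test compounds, stimulated with recombinant TGF-beta (500 pg/mL final) and measured total well GFP after 18 h.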
# ATXN2 expr inh = inhibitors of ATXN2 expression. HEK-293 ATXN2-luciferase reporter, luminescence, 24 h. Potency, µM (top dose mostly 57 µM), without a hit: at the top dose activity change, negative = inhibition, most hits filed as inhibitors. 0.72% of 360,000 active. AID 1745845; further: potency means the concentration at half of the fitted maximal effect; on the % scale 0 is the no-effect control and ±100 the full control effect; nearly all actives have a fitted effect of over 55% in size
#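 qHTS (up to 57 uM final) was run with 24 h compound exposure of reporter cells at 37 °C. Each well was multiplexed: SteadyGlo luminescence measured ATXN2-luciferase expression after a fluorogenic Gly-Phe-AFC viability readout (25 uM final).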
# Active calls of the source: *; i = inactive; ? = inconclusive; nt = no result shown. Unless noted, the call rests on the fitted dose curve; in most records, active means well fitted curve in the direction sought with a large enough effect; inconclusive means small, poorly fitted or top-dose-only effect, or another doubt; inactive means no such curve, though single readings can be large; an effect the other way counts as inactive or inconclusive.
SMILES,HepG2 viability,ATXN viability,D3 ag,D3 antag,TGFb inhibitor,ATXN2 expr inh
C=CC(=O)N1C/C(=C/c2ccccc2)C(=O)/C(=C\c2ccccc2)C1,1.8µM*,9.5µM*,-19,-62*,2.2µM*,6.7µM*
Cc1cccc(N2CCN(c3nc4ccccc4c(=O)n3-c3ccc(Cl)cc3)CC2)c1C,-23%,nt,2,nt,-12%,nt
COc1ccccc1CNc1nc(NCc2ccccc2)nc2ccsc12,-37%,?,-8,-26,18µM*,?
COCCN1Cc2cccc(C(=O)N3CCN(c4cc(C)ccc4C)CC3)c2C1=O,-23%,i,2,3,-19%,-3%
c1ccc(CNc2nc(NCCOc3ccccc3)c3sccc3n2)cc1,11µM*,nt,-8,-9,?,28µM*
COc1cccc(C(=O)NC(C)c2nnc3n2CCN(CC=C(C)C)CC3)c1 (configuration not stated),nt,i,nt,nt,nt,nt
O=C(CCSCc1cnn(-c2ccccc2)c1-n1cccc1)NCc1ccc(Cl)cc1,-27%,nt,4,nt,16µM*,nt
CC(C)(C)C1CCC(=NNc2ccc(S(N)(=O)=O)cc2[N+](=O)[O-])CC1 (configuration not stated),11µM*,i,6,-4,?,1%
Oc1c(C(c2ccccc2)N2CCC(O)CC2)sc2nc(-c3ccco3)nn12 (configuration not stated),6%,nt,-7,nt,7%,nt
OC1C(Br)=Cc2ccccc21 (configuration not stated),-12%,nt,nt,nt,6%,nt
COC(=O)CCn1nnc(-c2ccc(C(C)C)cc2)n1,2%,i,-1,-4,-3%,0.5µM*
Cc1cccc(CNC(=O)CN2C(=O)CSc3c2c(C)nn3-c2ccccc2)c1,-4%,i,4,nt,?,2%
COc1cc2c(cc1OC)C(c1oc(-c3ccc(-c4cc(Cl)ccc4Cl)o3)cc1C)=NCC2,16%,nt,nt,nt,4%,nt
Cc1c2n(c3ccccc13)CCN(C)C2,-23%,i,-19,?,0%,10%
C#Cc1cccc(C(=O)NCc2nc(-c3ccccc3NC(C)=O)oc2C)c1,nt,i,nt,nt,nt,nt
NC(=O)N/N=C/c1ccccc1OC(=O)c1cc2ccccc2oc1=O,1%,i,-6,-57*,-7%,nt
CN1CCC(OC(c2ccccc2)c2ccc(Cl)cc2)C1 (configuration not stated),-39%,i,-17,-74*,-9%,?
COc1ccc(NC(=O)N(C)[C@H]2C[C@H]3c4[nH]c5ccc(-c6cccc(C)c6)cc5c4CCN3C[C@H]2[C@H](C)O)cc1,-121%,nt,-9,-21,?,25µM*
O=C(Nc1ccc(Cl)cc1Cl)[C@@H]1CC=C[C@@H]2CCN(C3CCCCC3)C(=O)[C@@H]21,-8%,nt,nt,nt,-6%,nt
Cc1ccc2nc(/C(C#N)=C\c3ccc(Oc4ccc([N+](=O)[O-])cn4)cc3)[nH]c2c1,9%,i,0,-4,-17%,-17%
CC1(C(=O)Nc2ccc3c(c2)OCO3)CCN1C(=O)CCc1ccc(Cl)cc1Cl (configuration not stated),-18%,28µM*,1,10,-3%,-7%
CC(C)c1ccc(S(=O)(=O)/N=C2/C=C(Sc3ncn[nH]3)C(=O)c3ccccc32)cc1,10µM*,?,-6,-75*,7.9µM*,14µM*
O=C(C[n+]1cccc2cccc(O)c21)c1ccc(Br)cc1,-8%,nt,nt,nt,-10%,nt
N#Cc1c(NC(=O)/C=C/c2ccco2)sc2c1CCCC2,-1%,i,-7,-60*,-44%,135%
CCOC(=O)[C@@H](CCc1ccccc1)N[C@H](C)C(=O)N1[C@H](C(=O)O)C[C@@H]2CCC[C@@H]21,-31%,i,-20,-54*,3%,3%
C=CCC[C@@H](Cc1ccc(F)cc1)C(=O)OC[C@H](C)NC(=O)[C@@H](CC=C)CC(=O)N(CCO)Cc1ccccc1,-21%,?,-6,-5,13µM*,?

# Screens deposited in PubChem BioAssay by National Center for Advancing Translational Sciences (NCATS).
